# DUSP3 inh: blocks the human dual specificity phosphatase VHR1. AID 1992. 0.7% of 50,000 active. recombinant VHR phosphatase, colorimetric substrate read-out. inhibition, % at 20 µM; in the data active means inhibition above about 60%
# Target sequence (P51452 whole entry, looked up): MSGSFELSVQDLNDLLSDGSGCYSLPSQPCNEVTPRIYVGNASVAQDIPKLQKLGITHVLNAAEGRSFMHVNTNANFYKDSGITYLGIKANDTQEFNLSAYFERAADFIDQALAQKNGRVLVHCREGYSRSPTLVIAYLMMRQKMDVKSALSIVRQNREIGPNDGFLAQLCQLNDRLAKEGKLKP
# Numbers without * were called inactive. This excerpt belongs to a sample that is enriched for hits.
SMILES,DUSP3 inh
CCC(CO)N=Cc1c(O)n(-c2c(Cl)cccc2Cl)c2ccccc12 (configuration not stated),98*
COc1cc(/C=C2\C(=O)NC(=O)N(c3cccc(Br)c3)C2=O)cc(Cl)c1O,-18
Cc1c(NC(=O)c2cccc3ccccc23)c(=O)n(-c2ccccc2)n1C,9
CC1=C(C(=O)OC(C)C)C(c2cccc(Br)c2)NC(=O)N1 (configuration not stated),-14
C=CCc1cc(/C=C2/C(=O)NC(=O)N(c3cccc(C)c3)C2=O)cc(OC)c1O,13
C=CCNC(=S)Nc1nc(C)c(C)s1,-19
Cc1nc(N)sc1-c1csc(Nc2ccc(S(N)(=O)=O)cc2)n1,26
O=c1c2ccccc2ncn1-c1ccc([N+](=O)[O-])cc1C(F)(F)F,-39
CN1C(=O)NC(=O)/C(=C/c2ccc(-c3cccc(Cl)c3)o2)C1=O,7
CCCC1=NN2C(=N)/C(=C/c3ccc(-c4ccc(F)cc4)o3)C(=O)N=C2S1,109*
O=[N+]([O-])c1ccc(N2CCOCC2)cc1NCCOc1ccc(Cl)cc1,-14
O=C(COc1ccc([N+](=O)[O-])cc1)Nc1cc(C(F)(F)F)cc(C(F)(F)F)c1,-4
Cc1cc(OCC(=O)NCc2ccco2)ccc1Br,2
CCOc1ccccc1NC(=O)c1c(NC(=O)c2ccccc2F)sc2c1CCC(C)C2 (configuration not stated),-10
CCOc1cc(/C=C2\SC(=S)NC2=O)cc(Br)c1OC(C)=O,4
CCOc1cc(/C=C2/C(=N)N3N=C(CC)SC3=NC2=O)ccc1OCc1ccc(F)cc1,5
COc1ccc(N2C(=O)NC(=O)/C(=C/c3ccc(I)o3)C2=O)cc1,107*
Cc1ccc(/C=C(\C#N)c2nc(-c3cccc(Br)c3)cs2)o1,88*
Cc1ccc(C(=O)N/C(=C\c2cccs2)C(=O)N2CCCC2)cc1,1
Cc1ccc(NCC(=O)N/N=C\c2ccc(OC(=O)c3ccccc3)cc2)cc1,-10
O=C(Oc1ccc(/C=N/NC(=O)C(O)c2ccccc2)cc1)c1cccs1 (configuration not stated),-48
Cc1nc(N)sc1-c1csc(Nc2ccccn2)n1,51
O=C(NN=C(C1CC1)C1CC1)c1cc2ccccc2cc1O,12
COc1ccc(OC)c(NC(=O)c2ccc(-c3ccc(C)c(Cl)c3)o2)c1,-9
COc1cc(OC)cc(C(=O)N/N=C(\C)CC(=O)Nc2ccc(Br)cc2)c1,-20
SMILES,DUSP3 inh
COc1cccc2c1NC(c1ccccc1Cl)C1CC=CC21 (configuration not stated),-3
CCOC(=O)c1c(NC(=O)c2cccc(C)c2)sc(C(=O)Nc2ccccc2F)c1C,-8
COc1ccc(/C=C2\SC(=O)N(CCC(=O)Nc3ccccc3C)C2=O)cc1OC,17
Cc1ccc(/C=N/Nc2nn[nH]n2)c2nsnc12,-8
O=C(Cn1cc(/C=C2\NC(=O)NC2=O)c2ccccc21)Nc1ccccc1,-15
CCCN(CCC)c1ccc(/C=N\NC(=O)C2COc3cc4ccccc4cc3O2)cc1 (configuration not stated),-12
O=C(/C=C/c1ccco1)Nc1ccc(-c2nc3ccccc3s2)c(O)c1,75*
NC(=O)c1c(-c2ccc(Cl)cc2)csc1N,67*
COc1ccc(-c2nc3cc(NC(=S)NC(=O)c4ccccc4Cl)ccc3o2)cc1Cl,8
O=C(O)c1cc(-c2cccc([N+](=O)[O-])c2)nc2ccccc12,-13
O=S(=O)(Nc1cc(Cl)c(O)c2ccccc12)c1ccc(F)cc1,55
O=C(/C=C/c1ccc(S(=O)(=O)Nc2ccccc2)cc1)C1C(=O)c2ccccc2C1=O,-14
Cc1cc(C)nc(NS(=O)(=O)c2ccc(Nc3nc(-c4sc(N)nc4C)cs3)cc2)n1,67*
CCSc1nnc2n(Cc3ccccc3)c(=O)c3c4c(sc3n12)CC(C(C)(C)C)CC4 (configuration not stated),-22
O=S(=O)(NCc1ccc(F)cc1)c1ccc2ccccc2c1,-3
CCOC(=O)c1c(NC(=O)c2ccc(Cl)c(Cl)c2)sc(C(=O)Nc2ccccc2F)c1C,-12
CCc1c(C)sc(NC(=O)c2ccc(Cl)cc2)c1C(N)=O,-6
CCOc1cc(/C=N/O)ccc1OCc1ccc(Cl)cc1,116*
CCC1=NN2C(=N)/C(=C/c3ccc(-c4cc(Cl)ccc4Cl)o3)C(=O)N=C2S1,0
CCC1=NN2C(=N)/C(=C/c3ccc(-c4ccc(F)c(Cl)c4)o3)C(=O)N=C2S1,-34
Cc1ccc(NC(=O)c2cc3c(C)nn(-c4ccccc4)c3s2)c(C)c1,5
CC(=O)c1cccc(NC(=O)c2ccc(-c3ccc(Cl)cc3Cl)o2)c1,109*
CCOC(=O)c1sc(N/N=C/c2ccccc2O)nc1C,-7
O=C1c2ccccc2C(=O)c2c([N+](=O)[O-])ccc(N3CCOCC3)c21,-28
c1ccc(Nc2nc(-c3ccccc3)[n+](-c3ccccc3)s2)cc1,97*
SMILES,DUSP3 inh
O=C1N=c2ccc(Cl)cc2=C1c1sc(=S)n(Cc2ccco2)c1O,68*
O=C1/C(=C/c2ccc(Cl)cc2)SC(=S)N1CCS(=O)(=O)O,80*
COc1ccc(N2C(=O)NC(=O)/C(=C/c3ccc(-c4cccc(Cl)c4)o3)C2=O)cc1,6
Cc1cc(NS(=O)(=O)c2ccc(NC(=O)c3cc(Cl)cc(Cl)c3)cc2)no1,-28
NC(=O)C(=O)Nc1cccc2ccccc12,0
CC1=C(C(=O)Nc2ccc(Cl)cc2)C(c2cccc(Br)c2)NC(=O)N1 (configuration not stated),8
CCCC1=NN2C(=N)/C(=C/c3ccc(-c4ccccc4C(=O)OC)o3)C(=O)N=C2S1,116*
CC(C)(C)c1cc(Br)ccc1OCC(=O)Nc1ccccc1C(N)=O,-9
Cc1ccc(-c2csc(Nc3ccc(O)cc3)n2)c(C)c1,56
O=C(Nc1ccc(NC(=O)c2ccc(-c3ccc(Cl)cc3Cl)o2)cc1)c1ccccc1,-13
COC(=O)c1c(-c2ccc(C(C)(C)C)cc2)csc1N,95*
O=C1CC(=O)N(c2ccc(Cl)c(Cl)c2)C(=S)N1,73*
CC1=C(C(=O)OC(C)C)C(c2ccc(Br)cc2)C2=C(CC(c3ccc(Cl)cc3)CC2=O)N1 (configuration not stated),-19
CSc1ccc(C2CC(=O)Nc3c2cc(Br)c2ccccc32)cc1 (configuration not stated),28
CCOc1ccc(C(=O)Nc2ccc(OC(F)(F)F)cc2)cc1,-12
Cc1cccc(OC(=O)COc2ccc(Cl)cc2Cl)c1,10
O=C1NC(=O)N(c2ccc(Cl)cc2)C(=O)/C1=C/c1ccccc1,-29
Cc1ccc(S(=O)(=O)N2CCN(C(=O)c3cccc(F)c3)CC2)cc1,101*
CC(C)(C)c1ccc(Cn2c(-c3nonc3N)nc3ccccc32)cc1,60*
O=C1c2ccccc2-c2onc3ccc(NC4CCCCC4)c1c23,9

# Screening results deposited in PubChem BioAssay by Sanford-Burnham Center for Chemical Genomics.
